# Measurements as given in article PMC4336329 (PLoS ONE, 2015).
# The whole screen tested about 310,000 compounds, of which about 14,000 (4.5%) showed an effect of 50% or more. The effect is printed as a negative number. This is one part of a sample in which strong results are shown more often than they occur.
# Biological target: human ether-à-go-go-related gene (hERG) potassium channel (human, UniProt Q12809)
# Assay: primary screen, population patch clamp on CHO cells stably expressing hERG; higher = less effect of the substance
# 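Note: peak tail current of the secondary pulse compared with the same well before compound.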
# Chain of human ether-à-go-go-related gene (hERG) potassium channel (Q12809 whole entry, looked up): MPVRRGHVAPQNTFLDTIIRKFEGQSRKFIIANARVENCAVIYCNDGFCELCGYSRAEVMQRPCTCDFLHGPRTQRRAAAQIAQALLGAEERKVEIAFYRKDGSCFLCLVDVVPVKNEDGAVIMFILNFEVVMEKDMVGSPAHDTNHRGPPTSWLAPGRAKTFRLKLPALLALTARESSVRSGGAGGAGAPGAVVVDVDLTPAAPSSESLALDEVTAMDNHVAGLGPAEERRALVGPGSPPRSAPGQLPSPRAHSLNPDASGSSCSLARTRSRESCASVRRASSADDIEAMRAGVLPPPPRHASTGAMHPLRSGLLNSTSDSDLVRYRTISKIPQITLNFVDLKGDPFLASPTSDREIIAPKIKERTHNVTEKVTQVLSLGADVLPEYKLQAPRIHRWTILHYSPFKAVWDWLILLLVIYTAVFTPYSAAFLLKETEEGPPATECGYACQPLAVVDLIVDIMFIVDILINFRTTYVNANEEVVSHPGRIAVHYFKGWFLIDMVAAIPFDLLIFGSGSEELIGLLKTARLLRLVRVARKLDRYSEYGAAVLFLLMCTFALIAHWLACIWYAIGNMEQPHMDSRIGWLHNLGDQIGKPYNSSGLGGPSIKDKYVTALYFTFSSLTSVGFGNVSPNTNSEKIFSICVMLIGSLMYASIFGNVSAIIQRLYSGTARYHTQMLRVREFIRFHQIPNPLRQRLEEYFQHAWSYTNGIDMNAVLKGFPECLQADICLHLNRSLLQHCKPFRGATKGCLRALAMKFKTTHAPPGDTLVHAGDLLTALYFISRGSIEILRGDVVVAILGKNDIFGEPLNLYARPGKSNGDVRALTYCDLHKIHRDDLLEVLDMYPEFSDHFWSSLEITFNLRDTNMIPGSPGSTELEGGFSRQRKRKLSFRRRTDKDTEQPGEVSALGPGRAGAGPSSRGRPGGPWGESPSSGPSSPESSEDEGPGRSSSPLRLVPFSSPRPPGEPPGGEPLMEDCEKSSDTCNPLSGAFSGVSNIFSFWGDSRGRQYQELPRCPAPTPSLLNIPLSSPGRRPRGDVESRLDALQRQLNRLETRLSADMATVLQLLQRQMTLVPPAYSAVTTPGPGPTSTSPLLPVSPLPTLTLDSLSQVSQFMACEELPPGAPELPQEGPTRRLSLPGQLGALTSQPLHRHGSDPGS
row,Compound,"hERG current change (%, negative = inhibition) at 10uM"
1,CC(C)(C)c1ccc(C(=O)N2CCN(Cc3ccccc3)CC2)cc1,-3.08%
2,COc1cc(C)cc2oc(=O)c(CC(=O)N3CCN(C(=O)C4COc5ccccc5O4)CC3)c(C)c12 (centres unmarked),-53.9%
3,O=C(CN1CCN(Cc2ccc(F)cc2Cl)CC1)NCc1ccccc1,-23.2%
4,CCN1CCCC1CNC(=O)c1[nH]c2ccc(OC)cc2c1C (centres unmarked),-51.2%
5,O=C(c1ccccc1)N1CCN(C(=S)NCCc2ccccc2)CC1,-65.7%
6,COc1ccc(CCN2CC(C(=O)N(C)Cc3ccccc3OC)CCC2=O)cc1 (centres unmarked),-29.4%
7,O=C(NC1CCN(Cc2ccccc2)CC1)C(NS(=O)(=O)c1cccc2nsnc12)c1ccccc1 (centres unmarked),-44.6%
8,CC(=O)Nc1ccc(Sc2ncccc2C(=O)Nc2cc(Cl)cc(Cl)c2)cn1,26.7%
9,COc1ccc(/C=N/NC(=O)c2cccc(Br)c2)cc1CN1CCOCC1,-82.4%
10,COc1ccc(NC(=O)Nc2c(C)n(C)n(-c3ccccc3)c2=O)cc1,-18.6%
11,O=C(Nc1ccc(N2CCN(C(=O)c3cccs3)CC2)cc1)c1ccc(Br)o1,-75.8%
12,COc1ccnc(Oc2ccccc2)c1C(N)=O,20.2%
13,COc1cc(SC)ccc1C(=O)N1CCN(c2ccccc2)CC1,-17.2%
14,CC(C)c1ccc(NC(=O)CSc2nc(=O)n(CCN3CCOCC3)c3c2CCC3)cc1,-41.5%
15,O=C(CCC(=O)N1CCN(c2ccc(F)cc2)CC1)c1ccc(F)cc1,-69.4%
16,O=C(Cn1cncn1)NCc1cccc(OC(F)F)c1,7.23%
17,Cc1ccc(NC(=O)CN2CCC(C(=O)c3ccc4c(c3)OCCO4)CC2)cc1,-44.7%
18,Cc1ccc(Cn2c(SCC(C)C)nc3c2c(=O)n(C)c(=O)n3C)cc1,4.03%
19,COc1ccc(CCNC(=O)C(CC(C)C)NC(N)=O)cc1 (centres unmarked),9.22%
20,COc1ccc(C(=O)N/C(=C\c2cn(S(=O)(=O)N(C)C)c3ccccc23)C(=O)N2CCOCC2)cc1,-47%
21,COc1ccc(OC)c(C2CC(=O)N3CN(c4ccccc4)CSC3=C2C#N)c1 (centres unmarked),9.38%
22,Cc1cccn2c(=O)c3cc(C(=O)NC4CCCC4)sc3nc12,-22.8%
23,Cc1cc(NC(=O)CCC(=O)N(Cc2ccccc2)C(C(=O)NC2CCCC2)c2ccco2)no1 (centres unmarked),-21.8%
24,Cc1cc(C)c(OCCCNC2CCCC2)c(Br)c1.O=C(O)C(=O)O,-34.5%
25,Cc1ccc(N2CCOCC2)c2c1C(=O)c1ccccc1C2=O,-19.1%
26,CCC[C@@H](CNC)NC[C@H](Cc1ccccc1)NCCCCc1ccccc1,-6.02%
